Records with an inconclusive call do not appear. Active and inactive are the calls of the source. Unless noted, calls follow the shape of the dose curve; as a rule, active = well fitted curve in the direction sought with a large enough effect in the repeat runs; inconclusive = weak or mixed curves; inactive = no such curve, though single readings can be large; an effect the other way counts as inactive or inconclusive.
target: Estrogen receptor (Homo sapiens) (UniProt P03372); assay: qHTS assay to identify small molecule agonists of the estrogen receptor alpha (ER-alpha) signaling pathway (AID 743075; calls by dose curve;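 also: HEK293 GripTite cells with ER-alpha and UAS-driven beta-lactamase reporter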); details: HEK293 ER-alpha-UAS-bla, beta-lactamase FRET ratio, 18 h; series mostly up to 70.1 µM; activation: at the top concentration
% is scaled to controls: 0 for no effect and ±100 for the full control effect.

Estrogen receptor (Homo sapiens), sequence (P03372 whole entry, looked up): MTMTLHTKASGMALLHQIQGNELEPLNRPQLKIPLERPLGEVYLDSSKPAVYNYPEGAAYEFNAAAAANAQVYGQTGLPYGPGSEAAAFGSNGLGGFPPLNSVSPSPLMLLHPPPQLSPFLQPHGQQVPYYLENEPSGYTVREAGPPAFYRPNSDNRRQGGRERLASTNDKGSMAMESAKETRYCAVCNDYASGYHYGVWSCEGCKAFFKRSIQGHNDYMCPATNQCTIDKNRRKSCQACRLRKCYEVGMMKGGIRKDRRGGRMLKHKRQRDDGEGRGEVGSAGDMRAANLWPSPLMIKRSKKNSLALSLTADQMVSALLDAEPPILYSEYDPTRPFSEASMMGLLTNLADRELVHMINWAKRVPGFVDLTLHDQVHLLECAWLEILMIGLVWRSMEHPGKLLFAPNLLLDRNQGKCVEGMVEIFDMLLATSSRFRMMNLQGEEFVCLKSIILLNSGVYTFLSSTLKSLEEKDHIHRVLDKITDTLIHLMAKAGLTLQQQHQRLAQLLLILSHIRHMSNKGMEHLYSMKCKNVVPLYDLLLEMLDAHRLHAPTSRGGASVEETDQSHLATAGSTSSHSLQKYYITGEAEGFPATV

Row | Structure (SMILES) | activation
1 | FC1(F)C(F)(F)C(F)(F)C2(F)C(F)(F)C(F)(F)C(F)(F)C(F)(F)C2(F)C1(F)F (centres undefined) | -3.18% (inactive)
2 | O=C1OC(=O)C2CCCCC12 (centres undefined) | -2.1% (inactive)
3 | CCCCC(CC)COC(=O)c1ccccc1O (centres undefined) | 1.54% (inactive)
4 | CC1(C)C(O)C(C)(C)C1O (centres undefined) | 12.8% (inactive)
5 | CC(=O)OCC(CCn1cnc2cnc(N)nc21)COC(C)=O | -0.493% (inactive)
6 | CC(C)NC(=O)NC(C)C | 1.94% (inactive)
7 | O=C(O)COc1nn(Cc2ccccc2)c2ccccc12 | -4.04% (inactive)
8 | CN1C(=O)N(C)C(O)C1O (centres undefined) | -2.05% (inactive)
9 | O=C1CCCN1C1CCCCC1 | 1.98% (inactive)
10 | CCn1ccnc1CC1COc2ccccc2O1 (centres undefined) | 2.23% (inactive)
11 | N[C@H]1CN(c2c(F)cc3c(=O)c(C(=O)O)cn(C4C[C@H]4F)c3c2Cl)CC12CC2 (some centres undefined) | 6.06% (inactive)
12 | CCCCCSCCCCC | 0.369% (inactive)
13 | ClC(Cl)(Br)Br | -0.977% (inactive)
14 | N=C(N)c1ccc2cc(OC(=O)c3ccc(N=C(N)N)cc3)ccc2c1 | 2.04% (inactive)

target: Estrogen receptor (Homo sapiens) (UniProt P03372); assay: qHTS assay to identify small molecule agonists of the estrogen receptor alpha (ER-alpha) signaling pathway using the BG1 cell line (AID 743079); details: BG1Luc4E2 cells, ERE-luciferase agonist, 22 h; series mostly up to 70.3 µM; activation: at the top concentration; also: nearly all actives have a fitted effect of over 20% in size; also: potency is read from the fitted curve at half-maximal effect

Row | Structure (SMILES) | activation | Potency
15 | NC(=O)Nc1ccccc1 | -3.19% (inactive) | 
16 | CCCc1cc(C(N)=S)ccn1 | -1.41% (inactive) | 
17 | CC(C(=O)O)c1ccc(CC2CCCC2=O)cc1 (centres undefined) | -6.23% (inactive) | 
18 | CC(C)(C)NCCNC(C)(C)C | 4.78% (inactive) | 
19 | C=C1CC[C@H]2C[C@@H]1C2(C)C | -2.45% (inactive) | 
20 | OCCCC1CCCCC1 | 2.71% (inactive) | 
21 | CCN1CCC[C@H]1CNC(=O)c1c(O)c(Cl)cc(Cl)c1OC | 7.34% (inactive) | 
22 | COCCCOCCCOC | 2.05% (inactive) | 
23 | CC(=O)Nc1ccc(S(N)(=O)=O)cc1 | -4.15% (inactive) | 
24 | CN1CCC(=C2c3ccccc3CC(=O)c3sccc32)CC1 | -15.5% (inactive) | 
25 | Cc1ccc(C#N)cc1 | -0.191% (inactive) | 
26 | N=c1nc(N2CCCCC2)cc(N)n1O | 0.546% (inactive) | 
27 | CC(C)c1cc2c(cc1S(=O)(=O)O)[C@@]1(C)CCC[C@@](C)(C(=O)O)[C@@H]1CC2 | 18.7% (inactive) | 
28 | Nc1ccc(S(=O)(=O)Nc2ccnn2-c2ccccc2)cc1 | -0.435% [at 32.5 µM] (inactive) | 
29 | CO[Si](CCCOCC1CO1)(OC)OC (centres undefined) | -4.55% (inactive) | 
30 | Nc1cc(=O)[nH]c(N)n1 | -0.266% (inactive) | 
31 | CCN(CC)CCNC(=O)c1cc(S(C)(=O)=O)ccc1OC | -2.26% [at 32.5 µM] (inactive) | 
32 | Cc1cc2c(cc1S(N)(=O)=O)S(=O)(=O)CCC2 | 6.54% [at 32.5 µM] (inactive) | 
33 | CC/C=C\CCOC(C)=O | -1.87% (inactive) | 
34 | Cc1cc(O)cc2c1O[C@](C)(CCC[C@H](C)CCC[C@H](C)CCCC(C)C)CC2 |  | inactive

Row | Structure (SMILES) | activation | Potency
35 | CC(C)(C)c1nnc(NS(=O)(=O)c2ccccc2)s1 | -1.37% (inactive) | 
36 | CS(=O)(=O)O | 0.339% [at 95 µM] (inactive) | 
37 | O=c1n(CCO)c(=O)n(CCO)c(=O)n1CCO |  | inactive
38 | Cc1ccc(Cl)cc1Cl | -6.7% (inactive) | 
39 | CC(C[N+](C)(C)C)OC(N)=O (centres undefined) | -2.63% (inactive) | 
40 | Cc1nc2c([nH]1)c(=O)n(C)c(=O)n2Cc1ccco1 | -15.5% (inactive) | 
41 | FC1(F)C(F)(F)C(F)(F)C2(F)C(F)(F)C(F)(F)C(F)(F)C(F)(F)C2(F)C1(F)F (centres undefined) | -4.85% (inactive) | 
42 | O=C1OC(=O)C2CCCCC12 (centres undefined) | 6.31% (inactive) | 
43 | CCCCC(CC)COC(=O)c1ccccc1O (centres undefined) |  | 16.8 µM (active)
44 | CC1(C)C(O)C(C)(C)C1O (centres undefined) | 0.823% (inactive) | 
45 | CC(=O)OCC(CCn1cnc2cnc(N)nc21)COC(C)=O | 9.41% (inactive) | 
46 | CC(C)NC(=O)NC(C)C | 8.71% (inactive) | 
47 | O=C(O)COc1nn(Cc2ccccc2)c2ccccc12 | 2.12% (inactive) | 
48 | CN1C(=O)N(C)C(O)C1O (centres undefined) | 1.41% (inactive) | 
49 | O=C1CCCN1C1CCCCC1 | 4.37% (inactive) | 
50 | CCn1ccnc1CC1COc2ccccc2O1 (centres undefined) | 1.04% (inactive) | 
51 | N[C@H]1CN(c2c(F)cc3c(=O)c(C(=O)O)cn(C4C[C@H]4F)c3c2Cl)CC12CC2 (some centres undefined) | -10.7% (inactive) | 
52 | CCCCCSCCCCC | -2% (inactive) | 
53 | ClC(Cl)(Br)Br | 4.24% (inactive) | 
54 | N=C(N)c1ccc2cc(OC(=O)c3ccc(N=C(N)N)cc3)ccc2c1 | 1.42% (inactive) | 

test system: not listed separately; assay: qHTS assay to identify small molecule antagonists of the estrogen receptor alpha (ER-alpha) signaling pathway using the BG1 cell line (AID 743080; calls by dose curve;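 also: BG1 cells stimulated with 17beta-estradiol alongside compound; nearly all actives have a fitted effect of over 25% in size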); details: BG1Luc4E2 ERE-luciferase antagonist mode, luminescence; series mostly up to 70.3 µM; activity change, negative = inhibition: at the top concentration
Procedure, shortened: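 Quantitative HTS on the Tox21 10K library: BG1 cells with endogenous ER-alpha and ERE-luciferase reporter, 17beta-estradiol stimulation, 21.5 h compound exposure, luminescence endpoint with parallel fluorescence cytotoxicity counter-read.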

Row | Structure (SMILES) | activity change, negative = inhibition | outcome
55 | CC(C(=O)O)c1ccc(CC2CCCC2=O)cc1 (centres undefined) | -0.447% (inactive) | 
56 | C=C1CC[C@H]2C[C@@H]1C2(C)C | -1.96% (inactive) | 
57 | CCN1CCC[C@H]1CNC(=O)c1c(O)c(Cl)cc(Cl)c1OC | -8.06% (inactive) | 
58 | COCCCOCCCOC | -7.57% (inactive) | 
59 | CC(=O)Nc1ccc(S(N)(=O)=O)cc1 | -3.04% (inactive) | 
60 | CN1CCC(=C2c3ccccc3CC(=O)c3sccc32)CC1 | 3.76% (inactive) | 
61 | CO[Si](CCCOCC1CO1)(OC)OC (centres undefined) |  | inactive
62 | CC/C=C\CCOC(C)=O | 2.22% (inactive) | 
63 | CC(C)(C)c1nnc(NS(=O)(=O)c2ccccc2)s1 | -1.91% (inactive) | 
64 | CC(C[N+](C)(C)C)OC(N)=O (centres undefined) | 0.407% (inactive) | 
65 | O=C1CCCN1C1CCCCC1 | -1.79% (inactive) | 
66 | N[C@H]1CN(c2c(F)cc3c(=O)c(C(=O)O)cn(C4C[C@H]4F)c3c2Cl)CC12CC2 (some centres undefined) | -4.81% (inactive) | 

test system: not listed separately; assay: qHTS assay to identify small molecule antagonists of the estrogen receptor alpha (ER-alpha) signaling pathway using the BG1 cell line - cell viability counter screen (AID 743081); details: BG1Luc4E2 viability, CellTiter-Fluor, 22 h; series mostly up to 70.3 µM; activity change, negative = cytotoxicity: at the top concentration;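 also: compound given together with 17beta-estradiol as the ER stimulus; nearly all actives have a fitted effect of over 45% in size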

Row | Structure (SMILES) | activity change, negative = cytotoxicity | Potency
67 | NC(=O)Nc1ccccc1 | 0.7% (inactive) | 
68 | CCCc1cc(C(N)=S)ccn1 | -0.528% (inactive) | 
69 | CC(C(=O)O)c1ccc(CC2CCCC2=O)cc1 (centres undefined) | 0.534% (inactive) | 
70 | CC(C)(C)NCCNC(C)(C)C | 4.9% (inactive) | 
71 | C=C1CC[C@H]2C[C@@H]1C2(C)C | 1.9% (inactive) | 
72 | OCCCC1CCCCC1 | -1.38% (inactive) | 
73 | CCN1CCC[C@H]1CNC(=O)c1c(O)c(Cl)cc(Cl)c1OC | -0.251% (inactive) | 
74 | COCCCOCCCOC | 10.5% (inactive) | 
75 | CC(=O)Nc1ccc(S(N)(=O)=O)cc1 | 22.9% (inactive) | 
76 | Cc1ccc(C#N)cc1 | 1.35% (inactive) | 
77 | N=c1nc(N2CCCCC2)cc(N)n1O | -0.361% (inactive) | 
78 | CC(C)c1cc2c(cc1S(=O)(=O)O)[C@@]1(C)CCC[C@@](C)(C(=O)O)[C@@H]1CC2 | 3.03% (inactive) | 
79 | Nc1ccc(S(=O)(=O)Nc2ccnn2-c2ccccc2)cc1 | -1.32% [at 32.5 µM] (inactive) | 
80 | CO[Si](CCCOCC1CO1)(OC)OC (centres undefined) |  | inactive
81 | Nc1cc(=O)[nH]c(N)n1 | 19.3% (inactive) | 
82 | CCN(CC)CCNC(=O)c1cc(S(C)(=O)=O)ccc1OC | 2.46% [at 32.5 µM] (inactive) | 
83 | Cc1cc2c(cc1S(N)(=O)=O)S(=O)(=O)CCC2 | -0.542% [at 32.5 µM] (inactive) | 
84 | CC/C=C\CCOC(C)=O | -3.41% (inactive) | 
85 | Cc1cc(O)cc2c1O[C@](C)(CCC[C@H](C)CCC[C@H](C)CCCC(C)C)CC2 |  | inactive

Row | Structure (SMILES) | activity change, negative = cytotoxicity | Potency
86 | CC(C)(C)c1nnc(NS(=O)(=O)c2ccccc2)s1 | -18.6% (inactive) | 
87 | CS(=O)(=O)O | -0.779% [at 95 µM] (inactive) | 
88 | O=c1n(CCO)c(=O)n(CCO)c(=O)n1CCO |  | inactive
89 | Cc1ccc(Cl)cc1Cl | -2.63% (inactive) | 
90 | CC(C[N+](C)(C)C)OC(N)=O (centres undefined) | -0.703% (inactive) | 
91 | Cc1nc2c([nH]1)c(=O)n(C)c(=O)n2Cc1ccco1 | 4.99% (inactive) | 
92 | FC1(F)C(F)(F)C(F)(F)C2(F)C(F)(F)C(F)(F)C(F)(F)C(F)(F)C2(F)C1(F)F (centres undefined) | -1.72% (inactive) | 
93 | O=C1OC(=O)C2CCCCC12 (centres undefined) | 10.3% (inactive) | 
94 | CCCCC(CC)COC(=O)c1ccccc1O (centres undefined) | 2.72% (inactive) | 
95 | CC1(C)C(O)C(C)(C)C1O (centres undefined) | -0.856% (inactive) | 
96 | CC(=O)OCC(CCn1cnc2cnc(N)nc21)COC(C)=O | 1.24% (inactive) | 
97 | CC(C)NC(=O)NC(C)C | 0.867% (inactive) | 
98 | O=C(O)COc1nn(Cc2ccccc2)c2ccccc12 | 6.51% (inactive) | 
99 | CN1C(=O)N(C)C(O)C1O (centres undefined) | 4.57% (inactive) | 
100 | O=C1CCCN1C1CCCCC1 | 13.4% (inactive) | 
101 | CCn1ccnc1CC1COc2ccccc2O1 (centres undefined) | 7.12% (inactive) | 
102 | CCCCCSCCCCC | 0.458% (inactive) | 
103 | ClC(Cl)(Br)Br | 3.7% (inactive) | 
104 | N=C(N)c1ccc2cc(OC(=O)c3ccc(N=C(N)N)cc3)ccc2c1 | 4.95% (inactive) | 

— PubChem BioAssay (Tox21)
